Common to all, as to test: NCI-60 one-dose screen, 48 h (100 = growth as untreated, 0 = no growth, -100 = all killed)
Settings in all cases: 10 µM unless noted

The subject of experiment [1] is NCI-H23 lung.
Experiment [2] has as its system NCI-H226 lung.
Experiment [3] concerns NCI-H322M lung.
Experiment [4] concerns HOP-62 NSCLC.
Experiment [5] concerns NCI-H460 lung.
The test system of experiment [6] is HOP-92 NSCLC.
In experiment [7] the test system is NCI-H522 lung.
Experiment [8] deals with A549/ATCC NSCLC.
The test system of experiment [9] is 786-0 renal.
Experiment [10] relates to COLO 205 colon.
The subject of experiment [11] is DU-145 prostate.
For experiment [12], the system named is K-562 leukemia.
In experiment [13] the test system is MALME-3M melanoma.
Experiment [14] concerns MDA-MB-231 breast.
Experiment [15] has as its system RXF 393 renal.
Experiment [16] has as its system SF-268 CNS.
Experiment [17] deals with SF-295 CNS.
Experiment [18] concerns SF-539 CNS.
For experiment [19], the system named is UACC-257 melanoma.
In experiment [20] the test system is M14 melanoma.

About 83,000 compounds went through this panel and 20% of them were active in at least one assay; those are over-represented in the sample as a whole.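 Compound tested at a single concentration for 48 hours in 96-well plates; a percent growth value below 10 was scored as active.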 A number with no mark means an inactive call. Calls of active or inactive are those of the source.

With `COc1cc(C2C3=C(COC3=O)N(CCO)c3cc4c(cc32)OCCO4)cc(OC)c1OC` (stereo not given), the growth in experiment [1] is 14.5%; in experiment [2] it was 13.5%; in experiment [3], 36.9%; in [4], 15.4%; in experiment [5], 1.13% (active); in experiment [6] it was 26.8%. For the same compound, the growth is -10% (active) in experiment [7]; 11.9% in experiment [8]; 1.83% (active) in experiment [9]; -85.9% (active) in experiment [10]; -30.1% (active) in experiment [11]; 5.23% (active) in experiment [12]. The growth in experiment [13] is 53.7%; in experiment [14], 9.38% (active); in [15] it was -8.9% (active); in experiment [16], 26.8%; in experiment [17], -5.17% (active); in [18], -25.4% (active). Besides, the growth is 42.5% in [19] and -28.8% (active) in experiment [20].

In the case of `Cn1cc(-c2csc(-c3cn(C(=O)OC(C)(C)C)c4ccccc34)n2)c2ccnc(Cl)c21`, the growth in experiment [1] is 57.1%; in experiment [2] it was 46.4%; in experiment [3] it was 85.3%; in experiment [4], 72.4%; in [5], 22.4%; in experiment [6], 58.5%. Moreover, the growth in experiment [7] was 50%; in experiment [8], 26.8%; in experiment [9], 67.2%; in [10], 39.8%; in experiment [11], 74.1%; in experiment [12], 68.1%. Also, the growth in experiment [13] was 90%; in [14], 38.3%; in experiment [15], 63.6%; in experiment [16], 71.8%; in [17], 62.4%; in [18] it was 68.3%. The growth in experiment [19] was 59.5%; in experiment [20], 79%.

Regarding `O=C(Nc1ncc(Cc2ccccc2Cl)s1)c1cccs1`, the growth in experiment [1] is 80.3%; in experiment [2], 85.1%; in experiment [3], 78%; in [4] it was 66.6%; in [5], 57.7%; in [6], 58.6%. For the same compound, the growth is 51.9% in experiment [7]; 54.1% in experiment [8]; 86.1% in experiment [9]; 85.8% in experiment [10]; 82.6% in [11]; 16.9% in experiment [12]. Besides, the growth was 69.1% in [13]; 88.7% in [14]; 82.2% in experiment [15]; 76.4% in experiment [16]; 65.2% in experiment [17]; 95.8% in [18]. In addition, the growth in [19] was 92.6%; in experiment [20], 62.3%.

For the compound `O=C(c1ccc(Cl)cc1Cl)N1c2ccccc2Sc2ccccc21`, the growth was 73.5% in experiment [1]; 68% in experiment [2]; 85.2% in experiment [3]; 64.7% in experiment [4]; 18.3% in experiment [5]; 71.5% in [6]. For the same compound, the growth in experiment [7] is 63.7%; in [8] it was 54.2%; in experiment [9] it was 67%; in experiment [10] it was 45%; in [11] it was 65.2%; in experiment [12], -42.2% (active). Further, the growth was 63.8% in experiment [13]; 68.8% in experiment [14]; 70% in experiment [15]; 50% in experiment [16]; 53.1% in experiment [17]; 41.8% in experiment [18]. The figures for the growth in [19] and in [20] were 64.3% and 59.8%, respectively.

Turning to `CCCCCCCCCCCCCCCCOC(=O)c1c(C)[nH]c(/C=C2\N=C(c3ccc[nH]3)C=C2OC)c1C`, the growth was 48.8% in experiment [1]; 6.67% (active) in experiment [2]; 82.7% in experiment [3]; 54.2% in experiment [4]; 13.3% in experiment [5]; -12.6% (active) in [6]. The growth in experiment [7] was 27.1%; in [8] it was 11%; in experiment [9], 11.3%; in experiment [10], 33.6%; in [11], 49.3%; in experiment [12], 38.3%. Also, the growth is 68.4% in experiment [13]; 46.6% in [14]; 32% in experiment [15]; 69.6% in experiment [16]; 68.7% in experiment [17]; 63.6% in experiment [18]. Besides, the figures for the growth in experiment [19] and in [20] were 86.1% and -17.1% (active), respectively.

For the compound `CCCCN1C(=O)/C(=c2\sc3n(c2=O)NC2C(N=3)N(CC)C(=O)N2CC)c2ccccc21` (stereo not given), the growth was 46.9% in experiment [1]; 70.4% in [2]; 69.9% in experiment [3]; 71.7% in experiment [4]; 35.3% in experiment [5]; 60% in experiment [6]. In addition, the growth in experiment [7] is 21.4%; in [8], 36.6%; in experiment [9], 53.6%; in experiment [10] it was 24.9%; in [11], 20.6%; in [12] it was 14.6%. Further, the growth in [13] was 57.6%; in experiment [14] it was 34.6%; in [15], -0.314% (active); in [16], 48.6%; in [17], 69.7%; in experiment [18], 13.5%. Further, the growth in experiment [19] is 31%; in experiment [20], 25.3%.

Consider `CCOC(=O)N1CCN(S(=O)(=O)c2oc(-c3ccc(Cl)cc3)nc2C#N)CC1`, for which the growth is 75.9% in experiment [1]; 93.4% in [2]; 99.3% in [3]; 96% in [4]; 103% in experiment [5]; 97.6% in experiment [6]. For the same compound, the growth in experiment [7] is -6.61% (active); in experiment [8], 96.8%; in experiment [9], 92.7%; in experiment [10] it was 47%; in [11], 103%; in experiment [12], 9.23% (active). Further, the growth in [13] is 79.8%; in [14], 93.4%; in [15], 83.8%; in [16], 109%; in experiment [17], 102%; in experiment [18], 89%. In addition, the growth was 84.1% in [19] and 75.4% in experiment [20].

In the case of `COc1cc2oc(-c3cccc(NC(=O)c4ccc5c(c4)OCO5)c3)cc(=O)c2c(OC)c1OC`, the growth in experiment [1] is 52.9%; in [2], 65.7%; in experiment [3], 43.5%; in [4], 54.4%; in experiment [5] it was 27.2%; in experiment [6], -6.11% (active). The growth was 36.7% in experiment [7]; 51.3% in experiment [8]; 19.5% in [9]; 68.1% in [10]; 52.9% in [11]; 17.4% in [12]. Besides, the growth in experiment [13] was 76.4%; in experiment [14], 64.3%; in [15], 46.5%; in experiment [16], 48.1%; in experiment [17], 53.9%; in experiment [18], 57%. Also, the growth in experiment [19] was 77.3%; in experiment [20] it was 49.3%.
